Our source for the Potency values is PubChem BioAssay (Tox21).

Inconclusive results are not listed. Where a call stands in place of a potency, no number is given. The source made the active and inactive calls. Unless noted, calls come from the whole dose curve; as a rule, active = well fitted cell-killing curve with a large enough effect in the repeat runs; inconclusive = weak or mixed curves; inactive = no such curve, though single readings can be large or run the other way.

The target of one assay is Peroxisome proliferator-activated receptor delta (Homo sapiens) (UniProt Q03181). Put plainly: qHTS assay to identify small molecule agonists of the peroxisome proliferator-activated receptor delta (PPARd) signaling pathway (AID 743212; calls by dose curve; note: potency is the fitted concentration of half-maximal effect). Conditions: HEK293H PPARd-UAS-bla, beta-lactamase FRET ratio, 17 h; series mostly up to 62.6 µM. The method, boiled down: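 GeneBLAzer UAS-bla HEK293H cells carrying a PPARδ construct were exposed to compounds at 37 °C. Beta-lactamase activity was read by FRET fluorescence after 2 h at room temperature with LiveBLAzer B/G substrate.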
Peroxisome proliferator-activated receptor delta (Homo sapiens), sequence (Q03181 whole entry, looked up): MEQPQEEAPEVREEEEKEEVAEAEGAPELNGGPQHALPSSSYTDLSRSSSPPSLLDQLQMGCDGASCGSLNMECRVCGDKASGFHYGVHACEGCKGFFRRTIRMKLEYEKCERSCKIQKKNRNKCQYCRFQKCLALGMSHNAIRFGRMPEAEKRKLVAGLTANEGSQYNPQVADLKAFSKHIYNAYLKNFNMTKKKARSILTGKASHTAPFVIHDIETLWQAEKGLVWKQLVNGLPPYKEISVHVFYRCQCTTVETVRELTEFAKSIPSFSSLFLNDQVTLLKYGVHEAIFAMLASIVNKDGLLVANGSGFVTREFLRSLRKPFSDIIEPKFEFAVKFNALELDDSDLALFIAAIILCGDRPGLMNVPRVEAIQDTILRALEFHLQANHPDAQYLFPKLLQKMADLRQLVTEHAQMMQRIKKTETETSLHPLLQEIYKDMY
On the technique in general: In qHTS, concentration-response curves come from the screen itself.
With `CC(=O)Oc1ccc2c(c1)CC[C@@H]1[C@@H]2CC[C@]2(C)[C@@H](O)CC[C@@H]12`, the Potency result is “inactive”.
The same measure, in the same setting: with `CC(N)CN` (stereo not drawn) the entry was “inactive”; with `O=C(CCCN1CCN(c2ccc(F)cc2)CC1)NC1c2ccccc2CSc2ccccc21` (stereo not drawn), “inactive”.
As to `C=CCNc1nc(NCC=C)nc(N2CCN(C(c3ccc(F)cc3)c3ccc(F)cc3)CC2)n1`, the Potency result is “inactive”.
For the compound `CC(C)CCCC(=O)O`, the Potency result was “inactive”.
The same measure, in the same setting: the value for `CC1C2CC(CC2C2CCCC(O)C2)C1(C)C` (stereo not drawn) was “inactive”; that for `O=C(CS)OCCOC(=O)CS` was “inactive”.
Same read-out and setting: with `CCCc1c(OCCCOc2ccc(OCC(=O)O)cc2)ccc(C(C)=O)c1O` the figure was 0.011 µM (active).
Same read-out and setting: with `CCCCCCCCCCCC[N+](C)(C)CC(=O)[O-]` the entry was “inactive”; with `O=C1OCCN1/N=C/c1ccc([N+](=O)[O-])o1`, “inactive”.
`COC(OC)(C(=O)c1ccccc1)c1ccccc1`: the Potency entry was “inactive”.
Same read-out and setting: with `CO/N=C1\CN(c2nc3c(cc2F)c(=O)c(C(=O)O)cn3C2CC2)CC1CN` (stereo not drawn) the entry was “inactive”; with `CC(C)C(OC(=O)c1ccccc1)C(C)(C)COC(=O)c1ccccc1` (stereo not drawn), “inactive”; with `CO[C@@]12[C@H](COC(N)=O)C3=C(C(=O)C(C)=C(N)C3=O)N1C[C@@H]1N[C@@H]12`, “inactive”.
The same measure, in the same setting: with `Cc1ccc(S)cc1` the entry was “inactive”.
Same read-out and setting: with `O=C(CCCCCCC(=O)Nc1ccccc1)NO` the entry was “inactive”.
Consider `O=Cc1c(Cl)cccc1Cl`, for which the Potency result was “inactive”.
Consider `CC#N`, for which the Potency entry was “inactive”.
On the same count and under the same terms, the value for `NC(=O)N(O)[C@@H]1COc2cc(OCc3ccccc3)ccc21` was “inactive”.
Same read-out and setting: with `OCC1CC=CCC1` (stereo not drawn) the entry was “inactive”; with `C[Si](NC1CCCCC1)(NC1CCCCC1)NC1CCCCC1`, “inactive”.
Still for that read-out and setting: the value for `CCCCCCOC(=O)C(C)C` was “inactive”.

System in the next assay: not listed separately
Description: qHTS assay to identify small molecule antagonists of the peroxisome proliferator-activated receptor delta (PPARd) signaling pathway - cell viability counter screen (AID 743213). Note: nearly all actives have a fitted effect of over 50% in size. Note: potency is the fitted concentration of half-maximal effect. Conditions: PPARd-bla HEK293H viability, CellTiter-Glo luminescence, 17 h; series mostly up to 62 µM. The method, boiled down: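 Same-well viability: cells pre-incubated 5 h, dosed with compound plus 300 nM L165041, kept 17 h at 37 C, FRET substrate 2 h RT, then CellTiter-Glo 30 min RT and luminescence.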
For `CC(=O)Oc1ccc2c(c1)CC[C@@H]1[C@@H]2CC[C@]2(C)[C@@H](O)CC[C@@H]12`, the Potency entry is “inactive”.
Same read-out and setting: with `CC(N)CN` (stereo not drawn) the entry was “inactive”.
Still for that read-out and setting: the value for `Cc1cc(OI)c(C(C)C)cc1-c1cc(C(C)C)c(OI)cc1C` was “inactive”; that for `CCc1nn(CCCN2CCN(c3cccc(Cl)c3)CC2)c(=O)n1CCOc1ccccc1` was “inactive”; that for `CCN(Cc1cccc(S(=O)(=O)O)c1)c1ccc(C(=C2C=CC(=[N+](CC)Cc3cccc(S(=O)(=O)[O-])c3)C=C2)c2ccccc2)cc1` was “inactive”.
On the same count and under the same terms, with `O=C(CCCN1CCN(c2ccc(F)cc2)CC1)NC1c2ccccc2CSc2ccccc21` (stereo not drawn) the figure was 8.41 µM (active); with `C=CCNc1nc(NCC=C)nc(N2CCN(C(c3ccc(F)cc3)c3ccc(F)cc3)CC2)n1`, “inactive”; with `CC(C)CCCC(=O)O`, “inactive”.
On to `COCCOC`, for which the Potency entry was “inactive”.
Take `O=C(CS)OCCOC(=O)CS`: the Potency entry is “inactive”.
In the case of `COC(OC)(C(=O)c1ccccc1)c1ccccc1`, the Potency result is “inactive”.
Consider `CO/N=C1\CN(c2nc3c(cc2F)c(=O)c(C(=O)O)cn3C2CC2)CC1CN` (stereo not drawn), for which the Potency result was “inactive”.
As for `CC(C)C(OC(=O)c1ccccc1)C(C)(C)COC(=O)c1ccccc1` (stereo not drawn), the Potency entry was “inactive”.
On the same count and under the same terms, the value for `CC(C)(CCl)c1ccccc1` was “inactive”; that for `Cc1nccn1-c1ccc(Sc2cccc(C3(C(N)=O)CCOCC3)c2)cc1` was “inactive”.
Still for that read-out and setting: the value for `CC[C@@H]([C@H](C)O)n1ncn(-c2ccc(N3CCN(c4ccc(OC[C@@H]5CO[C@@](Cn6cncn6)(c6ccc(F)cc6F)C5)cc4)CC3)cc2)c1=O` was 23.7 µM (active).
Still for that read-out and setting: with `CO[C@@]12[C@H](COC(N)=O)C3=C(C(=O)C(C)=C(N)C3=O)N1C[C@@H]1N[C@@H]12` the entry was “inactive”.
For the compound `Cc1ccc(S)cc1`, the Potency result was “inactive”.
Still for that read-out and setting: with `CCCOCCOCCO` the entry was “inactive”; with `CC(C)c1nnc2ccc(-c3ocnc3-c3cc(F)ccc3F)cn12`, “inactive”; with `O=C(CCCCCCC(=O)Nc1ccccc1)NO`, “inactive”.
As for `O=C(c1ccc(O)cc1)c1ccc(Cl)cc1`, the Potency entry was “inactive”.
In the case of `CC(C)(O)c1ccccc1CC[C@@H](SCC1(CC(=O)O)CC1)c1cccc(/C=C/c2ccc3ccc(Cl)cc3n2)c1`, the Potency result was “inactive”.
As for `NC(=O)Cn1c(=O)cc(CCN2CCN(c3nccc4sccc34)CC2)c2ccc(F)cc21`, the Potency entry was “inactive”.
With `O=Cc1c(Cl)cccc1Cl`, the Potency entry is “inactive”.
Still for that read-out and setting: the value for `CC#N` was “inactive”; that for `CCCCCCCCCCOS(=O)(=O)O` was “inactive”.
Still for that read-out and setting: with `NC(=O)N(O)[C@@H]1COc2cc(OCc3ccccc3)ccc21` the entry was “inactive”; with `OCC1CC=CCC1` (stereo not drawn), “inactive”; with `C[Si](NC1CCCCC1)(NC1CCCCC1)NC1CCCCC1`, “inactive”.
On the same count and under the same terms, the value for `CCCCCCOC(=O)C(C)C` was “inactive”.

In a further assay the target is Peroxisome proliferator-activated receptor delta (Homo sapiens) (UniProt Q03181). Put plainly: qHTS assay to identify small molecule antagonists of the peroxisome proliferator-activated receptor delta (PPARd) signaling pathway (AID 743215; active = well fitted inhibition curve with a large enough effect in the signal ratio in the repeat runs, not every such curve was filed as active; the % refers to the signal ratio;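 note: cells stimulated with agonist L165041 at 300 nM final during compound exposure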). Conditions: HEK293H PPARd-UAS-bla, beta-lactamase FRET ratio, antagonist, 17 h; series mostly up to 62 µM. A digest of the protocol:
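Read-out is beta-lactamase FRET fluorescence, measured 2 h after substrate addition at room temperature. Beforehand, UAS-bla HEK293H cells carrying the PPARd reporter were exposed to compounds with L165041 at 300 nM final for 17 h at 37 C.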
Consider `CC(=O)Oc1ccc2c(c1)CC[C@@H]1[C@@H]2CC[C@]2(C)[C@@H](O)CC[C@@H]12`, for which the Potency result is “inactive”.
As to `CCc1nn(CCCN2CCN(c3cccc(Cl)c3)CC2)c(=O)n1CCOc1ccccc1`, the Potency entry is “inactive”.
The same measure, in the same setting: with `C=CCNc1nc(NCC=C)nc(N2CCN(C(c3ccc(F)cc3)c3ccc(F)cc3)CC2)n1` the entry was “inactive”.
As for `CC(C)CCCC(=O)O`, the Potency result was “inactive”.
Same read-out and setting: the value for `CC1C2CC(CC2C2CCCC(O)C2)C1(C)C` (stereo not drawn) was “inactive”; that for `O=C(CS)OCCOC(=O)CS` was “inactive”.
The same measure, in the same setting: the value for `CCCCCCCCCCCC[N+](C)(C)CC(=O)[O-]` was “inactive”; that for `O=C1OCCN1/N=C/c1ccc([N+](=O)[O-])o1` was “inactive”.
Same read-out and setting: with `COC(OC)(C(=O)c1ccccc1)c1ccccc1` the entry was “inactive”; with `CO/N=C1\CN(c2nc3c(cc2F)c(=O)c(C(=O)O)cn3C2CC2)CC1CN` (stereo not drawn), “inactive”.
Turning to `CC(C)C(OC(=O)c1ccccc1)C(C)(C)COC(=O)c1ccccc1` (stereo not drawn), the Potency entry was “inactive”.
Same read-out and setting: with `O=C(Nc1ccc([N+](=O)[O-])cc1)Nc1ccc([N+](=O)[O-])cc1` the entry was “inactive”.
Still for that read-out and setting: with `CC(C)(CCl)c1ccccc1` the entry was “inactive”.
Same read-out and setting: the value for `Cc1nccn1-c1ccc(Sc2cccc(C3(C(N)=O)CCOCC3)c2)cc1` was “inactive”; that for `Cc1ccc(S)cc1` was “inactive”.
`CCCOCCOCCO`: the Potency result was “inactive”.
On the same count and under the same terms, the value for `O=C(CCCCCCC(=O)Nc1ccccc1)NO` was “inactive”; that for `CC(C)(O)c1ccccc1CC[C@@H](SCC1(CC(=O)O)CC1)c1cccc(/C=C/c2ccc3ccc(Cl)cc3n2)c1` was “inactive”; that for `NC(=O)Cn1c(=O)cc(CCN2CCN(c3nccc4sccc34)CC2)c2ccc(F)cc21` was “inactive”.
The same measure, in the same setting: with `O=Cc1c(Cl)cccc1Cl` the entry was “inactive”; with `CC#N`, “inactive”.
In the case of `NC(=O)N(O)[C@@H]1COc2cc(OCc3ccccc3)ccc21`, the Potency result was “inactive”.
The same measure, in the same setting: the value for `OCC1CC=CCC1` (stereo not drawn) was “inactive”; that for `C[Si](NC1CCCCC1)(NC1CCCCC1)NC1CCCCC1` was “inactive”.
Still for that read-out and setting: the value for `CCCCCCOC(=O)C(C)C` was “inactive”.
